Earlier results as cited in PubChem BioAssay AID977608.
The whole screen tested about 4,300 compounds, of which about 4,300 (100%) were called active. No cut-off is given here; in the data, nearly all actives have IC50 up to about 1400 µM. The set was probably picked from earlier hits. Some of the results follow. Where a SMILES comes first, the peptide text is derived from it. [ ]: non-standard residue; d: D form. The star is where a group is joined. Thr(P(OH)3+) = C[C@@H](O[P+](O)(O)O)[C@H](N)C(=O)O; Pentanoyl(5-cHex) = O=C(CCCCC1CCCCC1)*; Ahx = NCCCCCC(=O)O

Assay: literature IC50 values for PDB complexes, PDB-derived complexes (AID 977608)
Settings: PDB protein-ligand complexes

O=C(C[P+](O)(O)O)OC1[C@@H](O[P+](O)(O)O)[C@H](O[P+](O)(O)O)C(OCc2ccccc2)[C@H](O[P+](O)(O)O)[C@H]1O[P+](O)(O)O (stereo not given in full)
IC50 (protein: Inositol hexakisphosphate and diphosphoinositol-pentakisphosphate kinase 2 PPIP5K2, PDB entry 4nzn): 0.42 µM (active)

O=C(C[P+](O)(O)O)OC1[C@@H](O[P+](O)(O)O)[C@H](O[P+](O)(O)O)C(O[P+](O)(O)O)[C@H](O[P+](O)(O)O)[C@H]1O[P+](O)(O)O (stereo not given in full)
IC50 (protein: Inositol hexakisphosphate and diphosphoinositol-pentakisphosphate kinase 2 PPIP5K2, PDB entry 4nzm): 0.14 µM (active)

CCCCCNCC([P+](O)(O)O)[P+](O)(O)O
IC50 (protein: Farnesyl pyrophosphate synthase, PDB entry 4dwb): 1.84 µM (active)

CCCNCC([P+](O)(O)O)[P+](O)(O)O
IC50 (protein: Farnesyl pyrophosphate synthase, PDB entry 4dxj): 0.038 µM (active)

CCCCCCNCC([P+](O)(O)O)[P+](O)(O)O
IC50 (protein: Farnesyl pyrophosphate synthase, PDB entry 4e1e): 0.49 µM (active)

CCCCCCCNCC([P+](O)(O)O)[P+](O)(O)O
IC50 (protein: Farnesyl pyrophosphate synthase, PDB entry 4dwg): 0.058 µM (active)

CC(=O)N[C@H]1[C@@H](O[P+](O)(O)O[P+](O)(O)OC[C@H]2O[C@@H](n3ccc(=O)[nH]c3=O)[C@H](O)[C@@H]2O)O[C@H](CO)[C@@H](O)[C@@H]1O[C@H](C)C(=O)N[C@@H](C)C(=O)N[C@H](CCC(=O)N[C@@H](CSCCc1cn([C@@H]2[C@H](O)[C@@H](CO[P+](O)(O)O[C@H]3[C@@H](O)[C@H](n4ccc(N)nc4=O)O[C@@H]3CO[P+](O)(O)O[C@H]3[C@@H](O)[C@H](n4ccc(N)nc4=O)O[C@@H]3COP(O)O)O[C@H]2n2cnc3c(N)ncnc32)nn1)C(=O)N[C@H](C)C(=O)N[C@H](C)C(=O)O)C(=O)O
IC50 (protein: FemX, PDB entry 4ii9): 0.93 µM (active)

CN(Cc1cnc2c(n1)C(N)NC(N)N2)c1ccc(C(=O)N[C@@H](CCC(=O)O)C(=O)O)cc1 (stereo not given in full)
IC50 (protein: Lactobacillus casei dihydrofolate reductase, PDB entry 1ao8): 0.006 µM (active)

NCC[C@H](C1CC=CC1)n1cc(-c2ncnc3[nH]ccc23)cn1
IC50 (protein: Proto-oncogene tyrosine-protein kinase Src, PDB entry 4u5j): 2.93 µM (active)

O=CC[C@@H](NC(=O)OC1CCCC1)c1ccccc1
IC50 (protein: RHOMBOID PROTEASE GLPG, PDB entry 3zmh): 5.27 µM (active)

O=CC[C@@H](NC(=O)Oc1ccccc1)c1ccccc1
IC50 (protein: RHOMBOID PROTEASE GLPG, PDB entry 3zmi): 1.12 µM (active) | IC50 (protein: RHOMBOID PROTEASE GLPG, PDB entry 3zot): 1.12 µM (active)

CC(C)COC(=O)N[C@H](CC=O)c1ccccc1
IC50 (protein: RHOMBOID PROTEASE GLPG, PDB entry 3zmj): 11.7 µM (active)

CSCC[C@H](NC(=O)[C@@H](NC(=O)[C@H](CO)NC(=O)[C@H](Cc1cnc[nH]1)NC(=O)[C@H](CC(C)C)NC(=O)[C@@H]1CCCN1C(=O)CCCCCNC(=O)CCCCC1CCCCC1)[C@@H](C)O[P+](O)(O)O)C(N)=O ({Pentanoyl(5-cHex)-Ahx}-PLHS[Thr(P(OH)3+)]M-NH2)
IC50 (protein: Serine/threonine-protein kinase PLK1, PDB entry 4lkm): 0.46 µM (active)

CSCC[C@H](NC(=O)[C@@H](NC(=O)[C@H](CO)NC(=O)[C@H](Cc1cnc[nH]1)NC(=O)[C@H](CC(C)C)NC(=O)[C@@H]1CCCN1C(=O)CC12CC3CC(CC(C3)C1)C2)[C@@H](C)O[P+](O)(O)O)C(N)=O (HELM PEPTIDE1{[O=C(CC12CC3CC(CC(C3)C1)C2)[*:2]].P.L.H.S.[C[C@@H](O[P+](O)(O)O)[C@H](N[*:1])C(=O)[*:2]].M.[am]}$$$$V2.0)
IC50 (protein: Serine/threonine-protein kinase PLK1, PDB entry 4lkl): 0.82 µM (active)

Cc1[nH]c2ccccc2c1CCNC(=O)c1ccccc1F
IC50 (protein: Arp2/3 complex, PDB entry 3ukr): 12 µM (active)

NC1CCC(Nc2nccc(-c3cccnc3Oc3ccc(NS(=O)(=O)c4ccccc4)c4ccccc34)n2)CC1 (stereo not given)
IC50 (protein: Mitogen-activated protein kinase 10 JNK3, PDB entry 4u79): 0.4 µM (active)

O=C(COc1ccccc1[P+](O)(O)O)Nc1cccc(Cl)c1
IC50 (protein: 14-3-3 protein sigma, PDB entry 4dhq): 32 µM (active)

COc1cccc(NC(=O)COc2ccccc2[P+](O)(O)O)c1
IC50 (protein: 14-3-3 protein sigma, PDB entry 4dho): 118 µM (active)

O=C(COc1ccccc1[P+](O)(O)O)Nc1cc(Cl)cc(Cl)c1
IC50 (protein: 14-3-3 protein sigma, PDB entry 4dhs): 16 µM (active)

COc1ccc(OC)c(NC(=O)COc2ccccc2[P+](O)(O)O)c1
IC50 (protein: 14-3-3 protein sigma, PDB entry 3t0m): 116 µM (active)

O=C(COc1ccccc1[P+](O)(O)O)Nc1cccc(C(F)(F)F)c1
IC50 (protein: 14-3-3 protein sigma, PDB entry 4dhm): 165 µM (active)

NC1=N[C@@]2(c3cc(NC(=O)c4ccc(F)cn4)ccc3F)COC[C@H]2CS1
IC50 (protein: Beta-secretase 1 BACE1, PDB entry 4x7i): 0.0203 µM (active)

Cc1nc(-c2ccccn2)nc(N[C@H](Cc2ccccc2)C(N)=O)c1Cl
IC50 (protein: Methionine aminopeptidase 1, PDB entry 4iku): 1.79 µM (active)

CCC(C)(C)c1nn(CCO)c2c1NC(c1ccc(-n3ccnc3C)cc1)CNC2=O (stereo not given)
IC50 (protein: cGMP-dependent 3',5'-cyclic phosphodiesterase, PDB entry 4jib): 0.045 µM (active)

COC(=O)N[C@@H](CC(C)C)C(=O)N[C@H](CO)C[C@@H]1CCNC1=O
IC50 (protein: 3C-like protease, PDB entry 3ur9): 0.49 µM (active)

CC(C)C[C@H](NC(=O)OCc1ccccc1)C(=O)N[C@@H](CC(C)C)C(=O)N[C@@H](CC(C)C)[C@@H](O)[C@H](C)CO
IC50 (protein: Proteasome subunit alpha CP, PDB entry 4no9): 0.015 µM (active)

CC(C)C[C@H](NC(=O)OCc1ccccc1)C(=O)N[C@H](CO)C[C@@H]1CCNC1=O
IC50 (protein: 3C-like proteinase, PDB entry 4f49): 0.82 µM (active) | IC50 (protein: Genome polyprotein, PDB entry 4dcd): 1.77 µM (active)

CC[C@H](C)[C@H](CO)[C@@H](O)C(=O)N[C@H]1C[C@H]1C[C@@H](CCc1ccccc1)NC(=O)[C@H](C)NC(=O)OCc1ccccc1
IC50 (protein: Proteasome, PDB entry 4j70): 5.7 µM (active)

c1cc2cnc3ccsc3c2cn1
IC50 (protein: DUAL SPECIFICITY PROTEIN KINASE TTK, PDB entry 4bi1): 69.1 µM (active)

c1cc2cnc3sccc3c2cn1
IC50 (protein: DUAL SPECIFICITY PROTEIN KINASE TTK, PDB entry 4bhz): 53.5 µM (active)

c1cc2c(cn1)cnc1sccc12
IC50 (protein: DUAL SPECIFICITY PROTEIN KINASE TTK, PDB entry 4bi2): 94.1 µM (active)

O=C(O)[C@H]1CCCC[C@H]1C(=O)N1CCc2ccccc2[C@H]1CN1Cc2ccccc2C1=O
IC50 (protein: Kelch-like ECH-associated protein 1, keap1 kelch domain, PDB entry 4n1b): 1.1 µM (active)

Cc1cccc2c1CCN(C(=O)[C@@H]1CCCC[C@@H]1C(=O)O)[C@@H]2CN1Cc2ccccc2C1=O
IC50 (protein: Kelch-like ECH-associated protein 1, keap1 kelch domain, PDB entry 4l7d): 0.75 µM (active)
